Screening data (PubChem BioAssay)
aSyn UTR act – Activators via SNCA 5'UTR binding, MLPCN | alpha-synuclein 5'UTR reporter, activators screen | activity score, % (tested at 7.5 µM), hits read low | actives 7.1% (n = 300,000) | AID 1814; in the data active means activity score below about -60%
Hits are given with their value; 0 = inactive. Only a sample is shown.

SMILES	aSyn UTR act
Cc1nc2cc(NC(=O)c3ccc(Br)s3)ccc2s1	-83.3
COc1ccc(-c2cc(COc3ccccc3)on2)cc1	-132
CCc1ccc(NC(=S)Nc2cc(C(=O)O)ccc2N2CC3CC(C2)c2cccc(=O)n2C3)cc1 (configuration not stated)	-114
COc1ccc(OC)c(-c2nnc(-c3ccc(C)o3)o2)c1	-63
CC(C)(C)C(=O)OCc1nc(-c2ccc(F)cc2)cs1	-106
CCOC(=O)c1ccc(NCc2nc3ccccc3[nH]2)cc1	-149
O=C(Cc1ccc(S(=O)(=O)N2CCOCC2)s1)Nc1ccc(N2CCOCC2)cc1	-99.4
CCOC(=O)c1ccc2nc(C)c(CCC(C)=O)c(Cl)c2c1	-108
O=C(Cn1ncc(Cl)c(Cl)c1=O)N1CCOCC1	-61.6
Oc1ccc2ccccc2c1CNc1cnc2ccccc2c1	-97
Cc1ccc(CN(C(=O)c2cc3ccccc3oc2=O)C2CCS(=O)(=O)C2)cc1 (configuration not stated)	-104.1
O=C(O)c1ccccc1-c1ccccc1C(=O)Nc1ccc(-c2nc3cc(Cl)ccc3o2)cc1	-77
COc1cc(NC(=O)c2ccc(Cl)cc2)c(OC)cc1NC(=O)CN1CCCCC1	-68
Cc1ccc(/C=C2\SC(N3CCCCC3)=NC2=O)cc1	-175.6
CCC(C(=O)O/N=C(\N)c1cccc(C)c1)c1ccccc1 (configuration not stated)	-88
Cc1cc(N)c2cc(NC(=O)/C=C/c3ccccc3Cl)ccc2n1	0
CCN(Cc1ccncc1)C(=O)c1cc(COc2ccc(OC)cc2Cl)on1	-111
CCOC(=O)c1c(C)[nH]c(C(=O)OCc2ccccc2F)c1C	-110
COCC1CCN(Cc2nc(-c3cccs3)no2)C1 (configuration not stated)	-72
O=C(Nc1ccc(Cl)cc1)N1CCC(c2ccccc2)C1 (configuration not stated)	-82
COc1cccc(-c2csc(NC(=O)Nc3ccccc3)n2)c1	-165.6
O=C1/C(=C/c2ccncc2)CCC/C1=C\c1ccncc1	-100.9
N#C/C(=N\Nc1ccc(Cl)cc1)C(=N)N1CCCCCC1	-133
CCSc1nnc2ccc(-c3ccc(OC)c(OC)c3)nn12	0
Fc1ccc(Nc2nc(-c3ccncc3)cs2)cc1	-114.0
SMILES	aSyn UTR act
Cc1ccc(Nc2n[nH]c(C)c2[N+](=O)[O-])cc1	-221
Cc1ccc(NC(=O)c2cc3ccccc3cc2O)cc1	-179.4
Oc1ccc(Br)cc1C=Nc1ccc2c3c(cccc13)CC2	-69
O=C(Nc1cccc([N+](=O)[O-])c1)C(=O)N1CCCCC1	-150.9
O=C(Nc1nc(-c2nc3ccccc3s2)cs1)c1ccc(S(=O)(=O)N2CCOCC2)cc1	-75
Cn1c(-c2ccc(C=O)s2)nc2ccccc21	-123
COc1cccc(CNc2cccc3cccnc23)c1O	-88
CCC(=O)Nc1ccc2c(c1)C(=O)c1ccccc1C2=O	-245
CCOC(=O)C(C(=O)OCC)C1OC(=O)c2cc3c(cc21)C(=O)OC3C(C(=O)OCC)C(=O)OCC (configuration not stated)	-77.3
O=C(Nc1ncccc1Cl)c1ccc2c(c1)OCCO2	-118.9
CCc1nnc(NC(=O)Nc2ccccc2OC)s1	-70
O=C(NCC(=O)N1CCCCCC1)c1ccc(Cl)cc1	-65.4
CCc1cc2c(Sc3nc4ccccc4s3)ncnc2s1	0
O=C(CNC(=O)c1ccc(Br)cc1)c1ccccc1	-94
Cc1ccnc(NC(=O)c2ccc([N+](=O)[O-])s2)c1	-237.7
O=C(c1ccc([N+](=O)[O-])o1)N1CCc2ccccc2C1	-103
O=C(CN1C(=O)C2C3C=CC(C4CC34)C2C1=O)Nc1cnc2ccccc2c1 (configuration not stated)	-83
Fc1ccc(-c2csc(-c3ccccn3)n2)cc1F	-112
CC1(C)CN=C(N(Cc2ccccc2)C(=O)Nc2ccccc2)S1	-154
CNC(=O)/C(C#N)=C/c1ccc(OCCOc2ccccc2)cc1	-66
Cc1csc(NC(=O)c2ccc(S(=O)(=O)N3CCCC3)cc2)n1	-62.3
COc1cccc(C(=O)COc2ccc3c(C)cc(=O)oc3c2)c1	-106.3
CC1(C)N=C(N)N=C(N)N1c1ccc(OCCCOc2ccccc2)c(Cl)c1	0
COc1ccc(Nc2n[nH]c(C)c2[N+](=O)[O-])cc1	-102
Cc1ccc2[nH]c3c(N4CCCCCC4)ncnc3c2c1	-127
SMILES	aSyn UTR act
COC(=O)c1cccc(NC(=O)c2cc3ccccc3o2)c1	-105
Brc1ccc(-c2ccc(/C=N/Nc3nc4ccccc4[nH]3)o2)cc1	-227
COc1ccc2cc(C#N)c(SCC(=O)NNC(=O)Cc3ccccc3)nc2c1	-78
Cc1oc(-c2ccc3c(c2)OCCO3)cc1C(=O)NCC(=O)O	-126.1
Cc1cccc2sc(NNC(=O)c3cc(=O)c4ccccc4o3)nc12	-62
CC(C)c1ccc(-c2nc3ccccc3s2)cc1	0
N#C/C(=C\c1ccc(N2CCOCC2)c([N+](=O)[O-])c1)c1nc2ccccc2[nH]1	-163
Cc1ccc2oc(-c3ccc(C)c(NC(=S)NC(=O)c4cccs4)c3)nc2c1	-193.3
COc1ccc(NC(=O)n2ncc3c(C)cccc32)cc1OC	-165
CC1=Nn2c(nc3sc4c(c3c2=O)CCCC4)SC1	-142
